Here are results for 36 compounds from ChEMBL document CHEMBL3433997, “St. Jude Leishmania screening dataset” (2016).

As a reminder, the inhibition is the drop in the measured response relative to a control, in per cent.

Common to all, as to type: functional
Test [1] addresses Solute carrier family 2, facilitated glucose transporter member 1 (Homo sapiens) (UniProt P11166). As to the kind of experiment: ST_JUDE_LEISH: Cytotoxicity at 2uM final concentration against transgenic Leishmania Mexicana promastigotes LmGLUT1 that are glucose transport deficient and complemented with the human glucose transporter GLUT1. Activity is measured by DNA content using SYBR green in vitro.

Test [2] concerns the target Hexose transporter 1 (Plasmodium falciparum) (UniProt O97467). As to the kind of experiment: ST_JUDE_LEISH: Cytotoxicity at 2uM final concentration against transgenic Leishmania Mexicana promastigotes LmPfHT that are glucose transport deficient and complemented with the Plasmodium falciparum hexose transporter. Activity is measured by DNA content using SYBR green in vitro.

Test [3] concerns the target Glucose transporter (Leishmania mexicana) (UniProt O61059). As to the kind of experiment: ST_JUDE_LEISH: Cytotoxicity at 2uM final concentration against transgenic Leishmania Mexicana promastigotes LmGT2 that are glucose transport deficient and complemented with the L. Mexicana glucose transporter 2. Activity is measured by DNA content using SYBR green in vitro.

Chain of Solute carrier family 2, facilitated glucose transporter member 1 (Homo sapiens) (P11166 whole entry): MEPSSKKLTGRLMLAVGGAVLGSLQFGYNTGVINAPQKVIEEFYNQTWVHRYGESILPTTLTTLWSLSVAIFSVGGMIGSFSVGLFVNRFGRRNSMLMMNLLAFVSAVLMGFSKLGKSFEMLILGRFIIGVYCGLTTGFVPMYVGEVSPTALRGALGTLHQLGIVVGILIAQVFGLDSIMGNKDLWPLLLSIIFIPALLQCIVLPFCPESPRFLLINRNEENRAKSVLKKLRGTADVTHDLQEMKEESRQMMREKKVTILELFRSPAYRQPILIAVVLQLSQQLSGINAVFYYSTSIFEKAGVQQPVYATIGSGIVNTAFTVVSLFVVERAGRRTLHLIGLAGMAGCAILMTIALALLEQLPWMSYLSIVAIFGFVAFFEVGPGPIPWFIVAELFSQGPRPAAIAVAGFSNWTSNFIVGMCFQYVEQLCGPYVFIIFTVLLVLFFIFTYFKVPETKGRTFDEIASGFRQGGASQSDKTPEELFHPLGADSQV

For `COc1ccc2nccc(N3CCC(CCNCc4ccc5c(n4)NC(=O)CO5)CC3)c2n1`, the inhibition in test [1] stood at 0.66%; in test [2] it was 0.67%; in test [3], 1.8%.

For the compound `CC1(CCCCN2CCC(Cc3ccccc3)CC2)C(=O)Nc2ccccc21` (stereo not drawn), the inhibition in test [1] is 6.25%; in test [2], 5.65%; in test [3], 4.71%.

As for `Cc1cccc2nc(-c3cccc(-c4ccc(NC(=O)Cc5ccc[n+]([O-])c5)cc4)c3)[nH]c12`, the inhibition in test [1] stood at 0.18%; in test [2] it was 1.16%; in test [3], 0.56%.

As to `Oc1ccc2c(CNCCc3ccccc3)c(O)ccc2c1CNCCc1ccccc1`, the inhibition in test [1] stood at 8.01%; in test [2], 6.13%; in test [3], 6.71%.

As to `O=C(c1ccc(-c2ccccn2)s1)N1CCc2cc3nccc(N4CCN5CCC[C@H]5C4)c3cc21`, the inhibition came out at 8.55% in test [1], 8.34% in test [2] and 8.66% in test [3].

Regarding `COc1ccc(CNC(=O)c2cnc3c(O)cccc3c2Nc2cccc(NC(=O)c3ccc(Cl)c(Cl)c3)c2)cc1`, the inhibition stood at 74.7% in test [1], 78.8% in test [2] and 76.6% in test [3].

Take `Cc1cc(NC(=O)Nc2cccc(N(C)C)c2)c2ccccc2n1`: the inhibition in test [1] was determined as 2.29%; in test [2] it was 2.59%; in test [3] it was 1.12%.

Turning to `NS(=O)(=O)c1ccc(Nc2nccc(-c3c(-c4cccc(NC(=O)c5c(F)cccc5F)c4)nn4ccccc34)n2)cc1`, the inhibition in test [1] came to 11.8%; in test [2], 14.8%; in test [3], 8.76%.

With `COc1ccc2ncc(F)c(CCN3CC(O)C(CNCc4ccccc4)C3)c2n1` (stereo not drawn), the inhibition in test [1] came out at 7.65%; in test [2], 5.1%; in test [3] it was 4.78%.

Regarding `COc1cccc(-c2cc(-c3ccc(NC(=O)c4ccccc4)cc3)c3c(N)ncnc3n2)c1`, the figures for the inhibition in test [1], in test [2] and in test [3] were -0.77%, 0.31% and -2.31%, respectively.

For the compound `CS(=O)(=O)c1ccc(CNCc2ccc(-c3cccc(-c4nc5cc(F)ccc5[nH]4)c3)cc2)cc1`, the inhibition in test [1] is 3.3%; in test [2], 1.83%; in test [3], 2.88%.

Consider `Cc1ccc2[nH]c3c(NCCCN4CCOCC4)ncnc3c2c1`, for which the inhibition in test [1] is 7.43%; in test [2] it was -2.37%; in test [3] it was 0.92%.

On to `COc1ccc2nccc([C@@H](O)CN3CCC(NCc4cc5c(cc4F)SCC(=O)N5)CC3)c2n1`, for which the results for the inhibition in test [1], in test [2] and in test [3] were 9.08%, 7.72% and 8.6%, respectively.

Regarding `CCCCc1ccc(-c2ccc3[nH]c(C)c(Br)c(=O)c3c2)cc1`, the inhibition worked out at 3.02% in test [1], 3.88% in test [2] and 2.44% in test [3].

For the compound `O=C(Nc1ccc(Cl)c(Cl)c1)N1CCc2ccc(OCCCN3CCCCC3)cc2CC1`, the values for the inhibition in test [1], in test [2] and in test [3] were 17.5%, 16.2% and 20.3%, respectively.

As for `Cc1ccc(/C=C/C(=O)NCCCCCN2CCCN(C(=O)Nc3ccc(Cl)c(Cl)c3)CC2)cc1`, the results for the inhibition in test [1], in test [2] and in test [3] were 1.97%, 2.34% and 4.4%, respectively.

In the case of `CC(CCON1C(N)=NC(N)=NC1(C)C)c1ccc(Cl)c(Cl)c1` (stereo not drawn), the values for the inhibition in test [1], in test [2] and in test [3] were 26.6%, 41.4% and 27.7%, respectively.

Consider `CC(C)CNCc1ccc(-c2ccc(CN(CCCN3CCN(C)CC3)C(=O)CCC3CCCC3)cc2)cc1`, for which the inhibition in test [1] came to 55.1%; in test [2], 52%; in test [3], 3.97%.

Regarding `CC(=O)Nc1nc(C(=O)Nc2cccc(-c3cccc(-c4nc5ccccc5[nH]4)c3)c2)cs1`, the values for the inhibition in test [1], in test [2] and in test [3] were 12%, 15.6% and 6.57%, respectively.

In the case of `CC(C)=CC1C(C(=O)n2c(=N)[nH]c3ccccc32)C1(C)C` (stereo not drawn), the inhibition worked out at 9.13% in test [1], 7.8% in test [2] and 5.36% in test [3].

`Cc1[nH]c(C)c(-c2ccc(Oc3cccc(Cl)c3)cc2)c(=O)c1Cl`: the inhibition in test [1] was determined as 9.05%; in test [2] it was 7.78%; in test [3], 4.29%.

With `CC[C@H](C)CNC(=O)c1cncc(-c2ccc(CNCC3CNCCCO3)cc2)c1` (stereo partly drawn), the inhibition in test [1] is -1.56%; in test [2], -2.12%; in test [3], -0.99%.

As for `CN1CCN(CCCNCc2ccccc2-c2cccc(CNCc3ccc4c(c3)OCO4)c2)CC1`, the figures for the inhibition in test [1], in test [2] and in test [3] were -1.31%, -0.45% and 2.45%, respectively.

As for `O=C(Nc1ccc(C(F)(F)F)cc1)c1cccc(S(=O)(=O)NC2CCN(Cc3ccccc3)C2)c1` (stereo not drawn), the results for the inhibition in test [1], in test [2] and in test [3] were 4.37%, 3.64% and 3.95%, respectively.

Regarding `C[C@@H](N)C#Cc1cc2c(Nc3ccc(OCc4cccc(F)c4)c(Cl)c3)ncnc2s1`, the inhibition in test [1] was determined as 2.5%; in test [2], 4.76%; in test [3] it was 2.27%.

For `CC(C)(C)C(=O)Nc1c(-c2cc(=O)oc3cc4c(cc23)CCC4)oc2ccccc12`, the inhibition in test [1] is 4.02%; in test [2] it was 4.1%; in test [3], 5.42%.

Turning to `CN1CCN(c2ccnc3ccc(NC(=O)Nc4cccc(C#N)c4)cc23)CC1`, the inhibition in test [1] turned out to be 1.6%; in test [2], 2.57%; in test [3], 2.19%.

Take `FC(F)(F)c1ccc2[nH]c(-c3ccc(-c4cccc(CN5CCCCC5)c4)cc3)nc2c1`: the inhibition in test [1] amounted to 2.89%; in test [2] it was 2.01%; in test [3] it was 0.4%.

Take `CCN(CC)CCCC(C)Nc1c2ccccc2nc2c1ccc1ccccc12` (stereo not drawn): the inhibition was determined as 7.99% in test [1], 3.26% in test [2] and 7.76% in test [3].

With `CC(C)C[C@@H](NC(=O)OC(C)(C)C)C(=O)Nc1ccc(Cc2ccc(NC(=O)[C@@H](CC(C)C)NC(=O)OC(C)(C)C)cc2)cc1`, the inhibition amounted to 3.6% in test [1], 3.72% in test [2] and 0.63% in test [3].

On to `O=C(Nc1cccc(C(F)(F)F)c1)c1cc([N+](=O)[O-])cc2cn[nH]c12`, for which the values for the inhibition in test [1], in test [2] and in test [3] were 6.35%, 5.74% and 1.24%, respectively.

For the compound `COCc1cc(C)nc2sc(C(=O)Nc3cc(C(C)(C)C)ccc3O)c(N)c12`, the inhibition was 3.32% in test [1], 2.62% in test [2] and -0.92% in test [3].

For the compound `COc1ccc(CNC2CCN(C)CC2)cc1-c1ccc(S(=O)(=O)NCc2ccccc2)c(C)c1`, the inhibition was 7.68% in test [1], 8.41% in test [2] and 7.94% in test [3].

Regarding `O=[N+]([O-])c1ccc(CNCCCCCCNCc2ccc([N+](=O)[O-])c3ccccc23)c2ccccc12`, the inhibition was 2.24% in test [1], 0.87% in test [2] and 7.99% in test [3].

Turning to `O=C(Nc1cccc(C(F)(F)F)c1)c1cccc(S(=O)(=O)NC2CCN(CC3CCCCC3)C2)c1` (stereo not drawn), the inhibition was 0.18% in test [1], -0.46% in test [2] and 2.99% in test [3].

`CCN(CC)CCN(Cc1ccc(-c2ccc(Cl)s2)cc1)C(=O)Cn1c(CCc2cccc(F)c2F)nc(=O)c2ccccc21`: the inhibition in test [1] was determined as 3.75%; in test [2], 3.7%; in test [3], 2.15%.
